Methyltransferases – Primary Screen for Target Class Profiling of Small Molecule Inhibitors of Methyltransferases; purified enzyme, MTase-Glo SAH luminescence; hits give low values; calls only at 40 µM; 25,000 compounds, 3.9% hits; AID 1745853, 2022; call rule not given here
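Each enzyme was assayed with SAM and its substrate. SAH formation detected by MTase-Glo luminescence; single-point 40 uM screen[…].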
Numbers without * were called inactive; i = inactive; + = active, no number; ! = not active in a repeat. This is one part of a sample in which hits are shown more often than they occur. % is set by controls: 0 for no effect and ±100 for the full control effect.

SMILES	Methyltransferases
Cc1cccc(-c2n[nH]n3c2nc(=O)c2ccc(C(=O)N4CCN(c5cc(C)ccc5C)CC4)cc23)c1	i
CC1(C)CC[C@]2(C(=O)O[C@@H]3O[C@H](CO)[C@@H](O)[C@H](O)[C@H]3O)CC[C@]3(C)C(=CCC4[C@@]5(C)C[C@@H](O)[C@H](O)[C@@](C)(CO)C5CC[C@]43C)C2C1 (stereo partly specified)	+
COc1ccc(OC)c2c1cc1n2CC(C)(C(=O)NC2CCCCC2)N(Cc2ccccc2)C1=O (stereo unspecified)	i
O=C(CCn1ccc2cc(S(=O)(=O)N3CCCC3)ccc21)NCc1ccc2c(c1)OCO2	i
COc1ccc(CCNc2nc3c(S(=O)(=O)c4ccc(C)cc4)nnn3c3ccccc23)cc1OC	i
COc1ccc2cc3n(c2c1)CC(C)(C(=O)NCC1CCCO1)N(Cc1ccccc1F)C3=O (stereo unspecified)	i
CCCN1C(=O)c2c(C(=O)NCc3ccccc3OCC)ncn2CC1(C)C(=O)NCc1ccc(C)cc1 (stereo unspecified)	i
Cc1ccc(-c2cc3c(ccn3C)c(C(=O)NCc3cccnc3)n2)cn1	i
COC(=O)c1cc(COc2ccc3c(-c4ccccc4)cc(=O)oc3c2C)c(C)o1	i
CCCN1C(=O)c2c(C(=O)NCc3ccccc3C)ncn2CC1(C)C(=O)NCCC(C)C (stereo unspecified)	i
Cc1ccc(C(=O)Cn2nc3n(C)c(=O)c4ccc(C(=O)NC5CCCC5)cc4n3c2=O)cc1	i
CC(C)Oc1ccc(CN2C(=O)c3nc4ccccc4n3CC2(C)C(=O)NC2CCCC2)cc1 (stereo unspecified)	i
c1ccc(CCNc2nc3c(-c4ccccc4)nnn3c3ccccc23)cc1	i
CC(=O)Nc1c2n(c3ccc(F)cc13)CC(C)(C(=O)NCCC(C)C)N(Cc1ccco1)C2=O (stereo unspecified)	i
COc1cccc(CN2CCCC3(CCN(C(=O)c4cnc(C)cn4)C3)C2)c1 (stereo unspecified)	i
CN(C)CCCN1c2ccccc2Sc2ccccc21	i
CCc1cc2c(cc3n2CC(C)(C(=O)NC2CCCCC2)N(Cc2ccc(F)cc2)C3=O)s1 (stereo unspecified)	i
CC1(C)CCC(C)(C)c2cc(C#Cc3ccc(C(=O)O)cc3)ccc21	+
O=C(O)c1ccc2c(c1)nc(Nc1cccc(Cl)c1)c1ccncc12	+
CC(=O)NCC(=O)N1C2CCC1c1cc(Nc3ncc(C(F)(F)F)c(NC4CCC4)n3)ccc12 (stereo unspecified)	+
Cc1ccc(NC(=O)Cn2c(=O)oc3cc(S(=O)(=O)N4CC(C)CC(C)C4)ccc32)c(Cl)c1 (stereo unspecified)	i
Cn1cc(C(=O)NCCc2cccs2)c(S(=O)(=O)N2CCCCC2)n1	i
Cc1ccc(CN2CCN(Cc3ccc(=O)n(C)c3)CC2)cc1	i
CNCc1ccc(-c2[nH]c3cc(F)cc4c3c2CCNC4=O)cc1	+!
O=C(/C=C/c1ccc(O)cc1)N[C@@H](Cc1ccc(O)cc1)C(=O)O	i
SMILES	Methyltransferases
CC(C)CC(NC(=O)OCc1ccccc1)C(=O)NC(CC(C)C)C(=O)NC(CCC(=O)O)C(=O)Nc1ccc2ccccc2c1 (stereo unspecified)	i
Cc1ccc(CNC(=O)CCc2nnc3n(Cc4ccc(F)cc4)c(=O)c4ccccc4n23)cc1	i
CC1(C(=O)NC2CCCCC2)Cn2nc(-c3ccco3)cc2C(=O)N1CCCc1ccccc1 (stereo unspecified)	i
O=C(NCCc1ccc(Cl)cc1)c1ccc2c(=O)[nH]c3c(C(=O)NC4CCCC4)sc(=S)n3c2c1	+
CCOCCOC(=O)C(C)Oc1ccc2c(=O)c(-c3ccc(OC)c(OC)c3)c(C(F)(F)F)oc2c1 (stereo unspecified)	i
Cc1ccc(NC(=O)Cn2c(=O)oc3cc(S(=O)(=O)NCc4ccccc4)ccc32)cc1C	i
Cc1ccc(CNC(=O)c2ccc3c(=O)nc4c(-c5cccc(F)c5)n[nH]n4c3c2)cc1	i
CCOC(=O)c1cc2n(n1)CC(C)(C(=O)NCCC(C)C)N(Cc1ccc3c(c1)OCO3)C2=O (stereo unspecified)	i
COC(=O)/C=C/c1ccc(O[C@@H]2O[C@H](CO)[C@@H](O)[C@H](O)[C@H]2O)cc1	i
Cc1ccc(S(=O)(=O)/C=C/C#N)cc1	+!
COc1cccc(CNC(=O)CCn2ccc3cc(S(=O)(=O)N4CCCCC4)ccc32)c1	i
CC(C)NC(=O)c1ccc2c(=O)n(C(C)C)c3nn(CC(=O)N(C)c4ccc(F)cc4)c(=O)n3c2c1	i

Screening data (PubChem BioAssay)
